Test results taken from the supplement of paper PMC10849652.
The full data set covers some 7,900 targets. This sample favours those with a hit. About 0.6% of all pairs of compound and target were hits.

Experiments:
Test in all cases: log2 fold change, soluble protein after heating vs DMSO (PISA); higher = thermal stabilisation; K562 cells, 10 uM, 30 min; active = over 0.2 and 3.5 SD of the protein, either way, in both replicates (recomputed)
ZNF217 = ZNF217 (UniProt O75362)
In short: (§1)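 Soluble protein was quantified by TMTpro 16plex LC-MS/MS after channel sums were equalised. It was obtained as the supernatant after 21,000xg for 90 min from pooled aliquots of K562 cells (2×10^6 cells/mL, 10 μM compound, 30 min) heated for 3 min across 48°C-58°C and extracted in PBS with 0.5% NP-40 at 4°C. Thermal stability values are relative to control samples and come from duplicates. They are given as log2 fold changes.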

ZNF239 = ZNF239 (UniProt Q16600)
In short: as §1

ZNF277 = ZNF277 (UniProt Q9NRM2)
In short: as §1

ZNF511 isoform 1 = ZNF511 isoform 1 (UniProt Q8NB15)
In short: as §1

ZNF512 = ZNF512 (UniProt Q96ME7)
In short: as §1

ZNF579 = ZNF579 (UniProt Q8NAF0)
In short: as §1

ZNF609 = ZNF609 (UniProt O15014)
In short: as §1

ZNF622 = ZNF622 (UniProt Q969S3)
In short: as §1

ZRANB2 = ZRANB2 (UniProt O95218)
In short: as §1

ZW10 = ZW10 (UniProt O43264)
In short: as §1

ZWILCH = ZWILCH (UniProt Q9H900)
In short: as §1

ZYG11B = ZYG11B (UniProt Q9C0D3)
In short: as §1

ZNF580 = ZNF580 (UniProt Q9UK33)
In short: as §1

Measured: log2 fold change

ZNF277, sequence (Q9NRM2 whole entry, looked up): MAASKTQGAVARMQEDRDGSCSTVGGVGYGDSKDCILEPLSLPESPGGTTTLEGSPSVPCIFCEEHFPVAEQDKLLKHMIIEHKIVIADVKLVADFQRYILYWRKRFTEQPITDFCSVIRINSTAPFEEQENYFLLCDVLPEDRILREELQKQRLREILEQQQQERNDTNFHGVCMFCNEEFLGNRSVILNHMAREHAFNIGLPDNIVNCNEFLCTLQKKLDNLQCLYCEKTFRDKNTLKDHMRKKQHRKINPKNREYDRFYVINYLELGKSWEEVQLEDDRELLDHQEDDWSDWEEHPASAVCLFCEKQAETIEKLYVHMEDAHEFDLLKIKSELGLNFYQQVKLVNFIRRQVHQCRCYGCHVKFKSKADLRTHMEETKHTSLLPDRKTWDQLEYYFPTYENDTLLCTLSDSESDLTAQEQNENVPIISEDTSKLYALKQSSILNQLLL
ZNF580, sequence (Q9UK33 whole entry, looked up): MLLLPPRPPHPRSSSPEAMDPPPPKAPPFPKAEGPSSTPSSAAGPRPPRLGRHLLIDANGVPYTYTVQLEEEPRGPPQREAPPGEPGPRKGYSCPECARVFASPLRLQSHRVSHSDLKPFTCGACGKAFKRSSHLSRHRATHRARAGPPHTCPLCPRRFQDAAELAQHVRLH
ZNF239, sequence (Q16600 whole entry, looked up): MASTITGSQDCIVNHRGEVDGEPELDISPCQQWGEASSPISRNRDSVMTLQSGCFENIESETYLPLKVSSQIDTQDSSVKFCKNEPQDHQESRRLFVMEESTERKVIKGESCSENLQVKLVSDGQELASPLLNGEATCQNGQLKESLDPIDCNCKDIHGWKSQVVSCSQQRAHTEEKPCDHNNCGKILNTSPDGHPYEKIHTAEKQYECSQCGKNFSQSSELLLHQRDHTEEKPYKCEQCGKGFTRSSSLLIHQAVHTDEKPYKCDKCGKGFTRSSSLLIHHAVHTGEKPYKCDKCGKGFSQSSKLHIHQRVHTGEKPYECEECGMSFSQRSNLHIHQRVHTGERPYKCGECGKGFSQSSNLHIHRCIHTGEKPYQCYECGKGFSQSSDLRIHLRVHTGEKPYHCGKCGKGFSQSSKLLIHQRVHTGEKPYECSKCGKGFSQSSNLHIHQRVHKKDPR
ZNF609, sequence (O15014 whole entry, looked up): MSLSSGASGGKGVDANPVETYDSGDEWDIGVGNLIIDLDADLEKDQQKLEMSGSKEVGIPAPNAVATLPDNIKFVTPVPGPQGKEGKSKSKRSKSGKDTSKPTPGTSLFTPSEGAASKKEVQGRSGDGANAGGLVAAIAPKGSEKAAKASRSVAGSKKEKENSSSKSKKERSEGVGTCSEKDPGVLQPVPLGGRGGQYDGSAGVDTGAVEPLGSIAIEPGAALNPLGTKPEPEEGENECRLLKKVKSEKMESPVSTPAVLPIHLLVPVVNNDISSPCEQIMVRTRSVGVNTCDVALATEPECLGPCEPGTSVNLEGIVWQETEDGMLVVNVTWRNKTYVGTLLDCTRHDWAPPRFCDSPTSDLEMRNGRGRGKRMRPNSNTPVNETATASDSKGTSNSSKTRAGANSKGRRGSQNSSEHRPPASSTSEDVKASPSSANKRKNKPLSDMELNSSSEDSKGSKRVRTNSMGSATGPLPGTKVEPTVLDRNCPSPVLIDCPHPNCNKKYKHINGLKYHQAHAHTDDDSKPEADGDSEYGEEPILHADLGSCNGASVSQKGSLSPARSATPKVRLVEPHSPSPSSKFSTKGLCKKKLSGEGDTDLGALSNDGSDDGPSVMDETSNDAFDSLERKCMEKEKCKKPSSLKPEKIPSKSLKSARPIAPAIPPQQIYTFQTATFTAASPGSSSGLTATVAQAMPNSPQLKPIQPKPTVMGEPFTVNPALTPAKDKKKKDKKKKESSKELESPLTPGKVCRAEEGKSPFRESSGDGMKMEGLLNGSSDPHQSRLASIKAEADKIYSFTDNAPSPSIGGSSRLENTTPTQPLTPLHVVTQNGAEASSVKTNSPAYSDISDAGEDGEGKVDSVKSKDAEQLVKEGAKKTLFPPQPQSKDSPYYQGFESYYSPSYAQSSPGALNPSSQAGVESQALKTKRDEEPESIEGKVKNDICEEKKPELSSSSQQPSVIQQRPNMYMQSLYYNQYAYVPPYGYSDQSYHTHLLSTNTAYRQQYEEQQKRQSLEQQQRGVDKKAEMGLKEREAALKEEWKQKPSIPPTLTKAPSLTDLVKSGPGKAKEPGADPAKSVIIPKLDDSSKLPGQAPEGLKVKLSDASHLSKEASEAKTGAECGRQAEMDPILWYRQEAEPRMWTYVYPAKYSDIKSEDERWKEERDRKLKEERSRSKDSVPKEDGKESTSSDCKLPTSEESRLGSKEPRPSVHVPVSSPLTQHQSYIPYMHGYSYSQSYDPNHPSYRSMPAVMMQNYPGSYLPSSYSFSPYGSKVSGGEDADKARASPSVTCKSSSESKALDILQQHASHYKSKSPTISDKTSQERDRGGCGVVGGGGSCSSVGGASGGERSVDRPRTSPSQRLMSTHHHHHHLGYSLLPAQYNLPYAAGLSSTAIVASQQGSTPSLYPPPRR
ZYG11B, sequence (Q9C0D3 whole entry, looked up): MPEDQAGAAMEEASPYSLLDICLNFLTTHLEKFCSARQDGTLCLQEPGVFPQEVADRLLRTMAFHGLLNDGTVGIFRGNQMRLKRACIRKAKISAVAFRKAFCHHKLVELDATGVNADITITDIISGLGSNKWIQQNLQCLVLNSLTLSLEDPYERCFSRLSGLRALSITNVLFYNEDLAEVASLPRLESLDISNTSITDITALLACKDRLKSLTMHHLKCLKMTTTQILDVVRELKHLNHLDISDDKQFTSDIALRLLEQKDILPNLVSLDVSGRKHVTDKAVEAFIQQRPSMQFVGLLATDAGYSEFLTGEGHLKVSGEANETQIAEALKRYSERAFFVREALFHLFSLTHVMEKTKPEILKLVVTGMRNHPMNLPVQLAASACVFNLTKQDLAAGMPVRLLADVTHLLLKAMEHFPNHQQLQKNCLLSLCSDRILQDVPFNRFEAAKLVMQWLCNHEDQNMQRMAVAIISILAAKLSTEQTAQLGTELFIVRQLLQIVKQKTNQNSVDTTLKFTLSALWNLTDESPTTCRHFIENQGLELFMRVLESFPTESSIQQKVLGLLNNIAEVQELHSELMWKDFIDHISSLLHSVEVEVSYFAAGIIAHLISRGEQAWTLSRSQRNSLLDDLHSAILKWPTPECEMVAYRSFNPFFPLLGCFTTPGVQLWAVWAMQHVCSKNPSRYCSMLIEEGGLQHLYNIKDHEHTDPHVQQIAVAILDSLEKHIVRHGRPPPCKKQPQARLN
ZNF511 isoform 1, sequence (Q8NB15 whole entry, looked up, canonical isoform): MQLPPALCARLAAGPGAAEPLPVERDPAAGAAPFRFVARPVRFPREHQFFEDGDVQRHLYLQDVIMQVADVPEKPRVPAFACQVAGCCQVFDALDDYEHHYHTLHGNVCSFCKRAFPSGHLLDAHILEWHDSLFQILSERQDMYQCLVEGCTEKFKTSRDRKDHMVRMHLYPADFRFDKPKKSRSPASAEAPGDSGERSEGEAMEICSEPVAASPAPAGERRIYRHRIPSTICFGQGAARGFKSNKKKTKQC
ZWILCH, sequence (Q9H900 whole entry, looked up): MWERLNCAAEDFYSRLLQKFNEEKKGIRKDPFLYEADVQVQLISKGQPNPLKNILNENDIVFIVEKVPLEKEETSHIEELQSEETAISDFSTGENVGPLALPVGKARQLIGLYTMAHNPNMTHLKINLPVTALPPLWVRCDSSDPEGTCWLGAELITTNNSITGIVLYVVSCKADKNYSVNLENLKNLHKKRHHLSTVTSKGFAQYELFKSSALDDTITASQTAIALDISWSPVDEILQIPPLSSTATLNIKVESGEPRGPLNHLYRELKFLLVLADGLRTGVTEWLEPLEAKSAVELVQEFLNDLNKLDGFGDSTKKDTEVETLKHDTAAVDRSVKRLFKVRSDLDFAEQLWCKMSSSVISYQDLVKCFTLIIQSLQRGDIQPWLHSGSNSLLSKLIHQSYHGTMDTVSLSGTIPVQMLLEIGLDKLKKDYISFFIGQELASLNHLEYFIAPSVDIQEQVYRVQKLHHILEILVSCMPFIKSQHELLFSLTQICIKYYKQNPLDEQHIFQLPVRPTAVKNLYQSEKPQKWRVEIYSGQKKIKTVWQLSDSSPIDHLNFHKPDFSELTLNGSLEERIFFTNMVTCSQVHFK
ZNF622, sequence (Q969S3 whole entry, looked up): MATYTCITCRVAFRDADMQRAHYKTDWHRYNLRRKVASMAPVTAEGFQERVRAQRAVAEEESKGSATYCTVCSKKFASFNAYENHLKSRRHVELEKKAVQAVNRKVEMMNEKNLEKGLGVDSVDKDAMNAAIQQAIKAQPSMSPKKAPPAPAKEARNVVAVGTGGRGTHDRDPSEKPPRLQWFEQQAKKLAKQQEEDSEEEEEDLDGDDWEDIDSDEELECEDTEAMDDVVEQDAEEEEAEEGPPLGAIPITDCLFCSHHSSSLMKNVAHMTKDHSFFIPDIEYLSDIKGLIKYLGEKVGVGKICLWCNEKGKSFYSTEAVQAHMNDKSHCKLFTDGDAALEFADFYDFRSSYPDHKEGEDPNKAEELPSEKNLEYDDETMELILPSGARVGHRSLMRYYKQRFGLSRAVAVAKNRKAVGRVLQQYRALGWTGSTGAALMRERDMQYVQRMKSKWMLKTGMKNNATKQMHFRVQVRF
ZRANB2, sequence (O95218 whole entry, looked up): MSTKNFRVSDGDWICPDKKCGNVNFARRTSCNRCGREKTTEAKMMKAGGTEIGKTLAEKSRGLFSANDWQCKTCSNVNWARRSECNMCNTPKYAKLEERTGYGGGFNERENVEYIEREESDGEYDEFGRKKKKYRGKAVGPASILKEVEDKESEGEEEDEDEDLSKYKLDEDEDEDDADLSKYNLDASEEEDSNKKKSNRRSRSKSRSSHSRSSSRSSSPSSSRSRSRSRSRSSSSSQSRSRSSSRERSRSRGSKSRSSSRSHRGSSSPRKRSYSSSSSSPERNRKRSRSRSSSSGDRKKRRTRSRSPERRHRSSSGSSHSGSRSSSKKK

CN1CC[C@H](c2c(O)cc(O)c3c(=O)cc(-c4ccccc4Cl)oc23)[C@H](O)C1 [alvocidib]
inactive: ZNF217 -0.164 | ZNF239 0.226 | ZNF277 0.169 | ZNF511 isoform 1 -0.143 | ZNF512 -0.002 | ZNF579 -0.034 | ZNF609 0.077 | ZNF622 0.085 | ZRANB2 0.068 | ZW10 -0.02 | ZWILCH -0.034 | ZYG11B -0.055

COc1cccc2cc(-c3nc([C@H]4CC[C@H](C(=O)O)CC4)n4ncnc(N)c34)[nH]c12
inactive: ZNF217 0.043 | ZNF239 0.548 | ZNF277 -0.24 | ZNF511 isoform 1 0.099 | ZNF512 -0.041 | ZNF579 -0.078 | ZNF609 -0.028 | ZNF622 0.01 | ZRANB2 -0.01 | ZW10 -0.051 | ZWILCH -0.041 | ZYG11B 0.02

NC1(c2ccc(-c3nc4ccn5c(=O)[nH]nc5c4cc3-c3ccccc3)cc2)CCC1
inactive: ZNF217 -0.045 | ZNF239 -0.253 | ZNF277 0.107 | ZNF511 isoform 1 -0.039 | ZNF512 0.151 | ZNF579 -0.061 | ZNF609 0.018 | ZNF622 -0.019 | ZRANB2 0.046 | ZW10 -0.141 | ZWILCH -0.097 | ZYG11B -0.087

C/C(=N\NC(=O)c1cccc(S(=O)(=O)N2CCOCC2)c1)c1cc(Cl)ccc1O
active: ZNF511 isoform 1 -0.402
inactive: ZNF217 0.074 | ZNF239 0.019 | ZNF277 -0.031 | ZNF512 -0.085 | ZNF579 0.147 | ZNF609 -0.048 | ZNF622 0.015 | ZRANB2 -0.067 | ZW10 0.075 | ZWILCH 0.038 | ZYG11B 0.006

CC[C@H](C)n1cc(C)c2c(C(=O)NCc3c(C)cc(C)[nH]c3=O)cc(-c3ccc(N4CCNCC4)nc3)cc21
inactive: ZNF217 0.045 | ZNF239 -0.096 | ZNF277 0.02 | ZNF511 isoform 1 -0.058 | ZNF512 -0.002 | ZNF579 0.167 | ZNF609 0.076 | ZNF622 -0.012 | ZRANB2 0 | ZW10 0.077 | ZWILCH 0.048 | ZYG11B 0.101

O=C1c2ccccc2-c2n[nH]c3cccc1c23
inactive: ZNF217 0.03 | ZNF239 0.004 | ZNF277 0.065 | ZNF511 isoform 1 0.041 | ZNF512 0.161 | ZNF579 0.279 | ZNF609 0.002 | ZNF622 0.042 | ZRANB2 -0.059 | ZW10 -0.031 | ZWILCH -0.007 | ZYG11B -0.033

O=C(Nc1cccc(Nc2ncc(Br)c(NCCc3cnc[nH]3)n2)c1)N1CCCC1
active: ZNF579 -0.377
inactive: ZNF217 0.01 | ZNF239 0.001 | ZNF277 0.034 | ZNF511 isoform 1 0.072 | ZNF580 0.062 | ZNF609 -0.035 | ZNF622 0.022 | ZRANB2 -0.007 | ZW10 -0.018 | ZWILCH 0.029 | ZYG11B -0.026

COc1cc2ncnc(Nc3ccc(F)c(Cl)c3)c2cc1OCCCN1CCOCC1 [gefitinib]
inactive: ZNF217 0.001 | ZNF239 -0.267 | ZNF277 -0.053 | ZNF511 isoform 1 -0.192 | ZNF512 -0.02 | ZNF579 0.111 | ZNF609 -0.069 | ZNF622 0 | ZRANB2 0.034 | ZW10 0.135 | ZWILCH 0.125 | ZYG11B 0.042

Fc1ccc(Cl)cc1-c1nc(Nc2ccncc2)c2nccnc2n1
inactive: ZNF217 0.168 | ZNF239 -0.333 | ZNF511 isoform 1 -0.03 | ZNF512 0.086 | ZNF579 -0.002 | ZNF609 -0.302 | ZNF622 0.038 | ZRANB2 0.041 | ZW10 -0.04 | ZWILCH -0.013 | ZYG11B 0.013
active: ZNF277 -0.765

CCN(CC)Cc1ccc2cc(COC(=O)Nc3ccc(C(=O)NO)cc3)ccc2c1 [givinostat]
inactive: ZNF217 0.037 | ZNF239 -0.226 | ZNF277 0.199 | ZNF512 0.112 | ZNF579 0.042 | ZNF609 0.063 | ZNF622 -0.004 | ZRANB2 -0.029 | ZW10 0.096 | ZWILCH 0.046 | ZYG11B -0.009

CC(C)C[C@@H](C=O)NC(=O)[C@H](CC(C)C)NC(=O)[C@H](CC(C)C)NC(=O)OCc1ccccc1
inactive: ZNF217 0.024 | ZNF239 0.045 | ZNF277 0.137 | ZNF511 isoform 1 0.195 | ZNF579 -0.271 | ZNF609 0.031 | ZNF622 -0.036 | ZRANB2 -0.027 | ZW10 0.007 | ZWILCH 0.079 | ZYG11B 0.042

Oc1cc(-c2nc(-c3ccccc3)[nH]c2-c2ccncc2)ccc1Cl
inactive: ZNF217 -0.014 | ZNF239 0.044 | ZNF277 -0.004 | ZNF511 isoform 1 0.018 | ZNF579 -0.025 | ZNF609 0.01 | ZNF622 0.016 | ZRANB2 -0.073 | ZW10 -0.034 | ZWILCH -0.002 | ZYG11B 0.015

Cc1ccc(C(=O)N(CCCN)[C@@H](c2nc3cc(Cl)ccc3c(=O)n2Cc2ccccc2)C(C)C)cc1 [ispinesib]
inactive: ZNF217 -0.064 | ZNF239 -0.074 | ZNF277 -0.27 | ZNF511 isoform 1 0.296 | ZNF579 0.029 | ZNF609 0.014 | ZNF622 0.062 | ZRANB2 0.005 | ZW10 -0.179 | ZWILCH -0.045 | ZYG11B 0.041

CCN(CCCOc1ccc2c(Nc3cc(CC(=O)Nc4cccc(F)c4)[nH]n3)ncnc2c1)CCOP(=O)(O)O [barasertib]
inactive: ZNF217 0.03 | ZNF239 -0.034 | ZNF277 0.026 | ZNF511 isoform 1 -0.041 | ZNF579 0.037 | ZNF609 0.039 | ZNF622 -0.001 | ZRANB2 -0.01 | ZW10 0.055 | ZWILCH 0.064 | ZYG11B 0.044

C=CC(=O)N1CCC[C@@H](n2nc(-c3ccc(Oc4ccccc4)cc3)c3c(N)ncnc32)C1 [ibrutinib]
inactive: ZNF217 -0.028 | ZNF239 0.165 | ZNF277 -0.028 | ZNF511 isoform 1 0.047 | ZNF579 -0.024 | ZNF609 -0.024 | ZNF622 -0.003 | ZRANB2 0.013 | ZW10 -0.007 | ZWILCH -0.014 | ZYG11B 0.022

CCCS(=O)(=O)Nc1ccc(F)c(C(=O)c2c[nH]c3ncc(Cl)cc23)c1F
inactive: ZNF239 -0.02 | ZNF277 0.028 | ZNF511 isoform 1 0.014 | ZNF579 -0.085 | ZNF580 0.069 | ZNF609 0.036 | ZNF622 0.023 | ZRANB2 -0.02 | ZW10 0.053 | ZWILCH 0.016 | ZYG11B -0.043
active: ZNF217 0.688

Cc1ccc(Sc2cncc3sc(C(N)=O)cc23)cc1
inactive: ZNF217 -0.107 | ZNF239 0.019 | ZNF277 -0.032 | ZNF511 isoform 1 0.018 | ZNF579 -0.07 | ZNF580 0.16 | ZNF609 -0.045 | ZNF622 -0.022 | ZRANB2 -0.04 | ZW10 0.018 | ZWILCH -0.068 | ZYG11B -0.028

O=C1NC(=O)/C(=C\c2ccc3nccnc3c2)S1
inactive: ZNF217 0.007 | ZNF239 0.065 | ZNF277 -0.108 | ZNF511 isoform 1 0.017 | ZNF579 -0.07 | ZNF609 -0.006 | ZNF622 -0.004 | ZRANB2 0.051 | ZW10 -0.009 | ZWILCH 0.056 | ZYG11B -0.084

CC[C@@H]1C(=O)N(C)c2cnc(Nc3ccc(C(=O)N[C@H]4CC[C@H](N5CCN(CC6CC6)CC5)CC4)cc3OC)nc2N1C(C)C [volasertib]
active: ZW10 -0.399 | ZWILCH -0.266
inactive: ZNF217 -0.007 | ZNF239 0.084 | ZNF277 -0.017 | ZNF511 isoform 1 0.007 | ZNF579 0.098 | ZNF580 0.025 | ZNF609 -0.328 | ZNF622 0.138 | ZRANB2 0.1 | ZYG11B 0.002

CNC(=O)c1ccccc1Nc1nc(Nc2ccc(N3CCOCC3)cc2OC)ncc1Cl
inactive: ZNF217 -0.029 | ZNF239 -0.055 | ZNF277 0.009 | ZNF512 0.151 | ZNF579 -0.019 | ZNF609 -0.057 | ZNF622 0.045 | ZRANB2 0.002 | ZW10 0.035 | ZWILCH 0.027 | ZYG11B -0.016

CN(CCOc1ccc(C[C@@H]2SC(=O)NC2=O)cc1)c1ccccn1 (racemic) [rosiglitazone]
inactive: ZNF217 0.047 | ZNF239 0.17 | ZNF277 0.011 | ZNF511 isoform 1 0.085 | ZNF579 -0.021 | ZNF609 0.027 | ZNF622 0.027 | ZRANB2 -0.055 | ZW10 0.066 | ZWILCH 0.018 | ZYG11B -0.055

CC(C)(C)Cn1c(N)nc2ccc(-c3[nH]c(C(C)(C)C)nc3-c3ccc(F)cc3)nc21 [ralimetinib]
inactive: ZNF217 -0.012 | ZNF239 -0.07 | ZNF277 0.116 | ZNF511 isoform 1 0.074 | ZNF579 0.032 | ZNF609 -0.053 | ZNF622 -0.019 | ZRANB2 -0.014 | ZW10 0.032 | ZWILCH 0.049 | ZYG11B -0.046
